Source: PubChem
GPT2 inhibitor = inhibitors of human GPT2 alanine aminotransferase. Potency, µM (highest dose often 57.7 µM), for the others: at the highest dose activity change, negative = inhibition, actives largely listed as inhibitors. Recombinant GPT2, coupled pyruvate oxidase/HRP Amplex Red fluorescence. Q8TD30. 100,000 compounds, 0.25% hits. AID 1671188; note: nearly all actives have a fitted effect of over 60% in size
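Inhibition is scored from Amplex Red fluorescence generated when pyruvate oxidase and HRP act on pyruvate released by GPT2. Reactions contain 10ng/uL enzyme, 250uM a-KG and 2mM L-alanine and run 30 min at room temperature.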
HEK293 tox = kills HEK 293 cells; HEK 293 viability, ATP luminescence (CellTiter-Glo), 48-72 h; Potency, µM (series often up to 115 µM), for the others: top-dose activity change, negative = cytotoxicity, most hits filed as inhibitors; 94,000 compounds, 6.6% hits; AID 1345083; note: nearly all actives have a fitted effect of over 60% in size
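Cytotoxicity was scored by loss of ATP-coupled luminescence (CellTiter-Glo) in HEK 293 cells. Compound treatment ran 48 or 72 hr at 37 degree Celsius, 5% CO2, 95% humidity.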
hNpr1 antagonist = antagonists of human natriuretic peptide receptor Npr1 | Potency, µM (titrated, usually from 46.3 µM), without a hit: top-dose activity change, negative = inhibition, hits mostly inhibitors | HEK293 hNpr1 GloSensor cGMP, ANP-stimulated luminescence | 76,000 compounds, 1.6% hits; calls by dose curve; note: nearly all actives have a fitted effect of over 60% in size
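HEK293 cells stably expressing human Npr1 and cGMP GloSensor pGS-40F, loaded 2 h with 2% GloSensor reagent, given compound 30 min at room temperature. Luminescence read before and 20 min after 0.1 nM hNppA.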
NIH3T3 tox = cytotoxic compounds in NIH 3T3 cells; NIH 3T3 viability, CellTiter-Glo ATP luminescence, 48-72 h; Potency, µM (doses to about 96.7 µM), for inactives: at the top dose activity change, negative = cytotoxicity, usual class: inhibitors; 94,000 compounds, 4.3% hits; note: nearly all actives have a fitted effect of over 55% in size
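ATP-dependent luminescence (CellTiter-Glo) served as the viability signal for NIH 3T3 cells treated with compound for 48 or 72 hr at 37 °C.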
Luciferase inh = blocks purified firefly luciferase enzyme activity; AID 1347043; 76,000 compounds, 2.5% hits; P08659; Potency, µM (highest dose often 115 µM), actives largely listed as inhibitors; purified P. pyralis luciferase, luminescence, biochemical; note: nearly all actives have a fitted effect of over 65% in size
Target sequence (P08659 whole entry, looked up): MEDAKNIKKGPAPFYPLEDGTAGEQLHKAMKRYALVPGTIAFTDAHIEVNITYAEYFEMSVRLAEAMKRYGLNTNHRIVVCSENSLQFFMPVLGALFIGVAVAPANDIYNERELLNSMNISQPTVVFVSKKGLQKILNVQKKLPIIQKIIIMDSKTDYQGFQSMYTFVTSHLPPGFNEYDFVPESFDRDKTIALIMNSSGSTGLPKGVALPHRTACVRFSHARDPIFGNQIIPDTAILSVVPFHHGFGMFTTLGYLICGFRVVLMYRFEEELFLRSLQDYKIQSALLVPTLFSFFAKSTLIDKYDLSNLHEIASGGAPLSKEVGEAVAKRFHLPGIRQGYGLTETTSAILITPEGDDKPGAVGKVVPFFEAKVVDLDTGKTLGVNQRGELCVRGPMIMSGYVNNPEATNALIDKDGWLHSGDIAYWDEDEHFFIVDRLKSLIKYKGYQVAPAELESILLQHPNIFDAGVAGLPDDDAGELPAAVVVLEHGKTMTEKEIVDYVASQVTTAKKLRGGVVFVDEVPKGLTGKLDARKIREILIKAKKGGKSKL
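Luminescence read by CCD imager after adding enzyme (10nM final) to wells holding compound, titrated in qHTS. Substrates 10uM each D-luciferin and ATP; buffer 50mM Tris acetate pH 7.5, 10mM Mg acetate, Tween-20, BSA.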
Active calls of the source: *; i = inactive; ? = inconclusive; . = no result given; [ ] = remark or other dose. An excerpt weighted towards active compounds, which were near 10% of everything screened. Unless noted, calls come from the whole dose curve; as a rule, active = well fitted curve in the direction sought with a large enough effect; inconclusive = small, poorly fitted or top-dose-only effect, or another doubt; inactive = no such curve, though single readings can be large; an effect the other way counts as inactive or inconclusive. % is set by controls: 0 for no effect and ±100 for the full control effect; potency is the fitted concentration of half-maximal effect.

SMILES | GPT2 inhibitor | HEK293 tox | hNpr1 antagonist | NIH3T3 tox | Luciferase inh
Cc1cccc(CNC(=O)c2nnn3cc(C)[nH]c(=O)c23)c1 | i | 7% | 4% | -20% | i
COCC(=O)N1CCCC(C(=O)NCc2nncn2C2CCCCC2)C1 (stereo not drawn) | -12% | -11% | 0% | -19% | i
Cc1nc(CN2CC3(CCN(C)C3)c3cc(C(=O)NCCc4ccccc4)ccc32)cs1 (stereo not drawn) | 3% | 79µM* | 0% | ? | i
COc1ccc(Cl)cc1C(=O)N1CCC(c2n[nH]c(=O)n2-c2ccc(C)cc2)CC1 | 0% | 6% | 6% | ? | i
CC(C)CN1C(=O)CCc2cc(NC(=O)c3ccc(N(C)C)cc3)ccc21 | -9% | 28µM* | -29% | ? | ?
Fc1ccc(CN2Cc3[nH]cnc3C[C@H]2c2nc(-c3ccccc3)no2)cc1 | ? | 100µM* | -16%[70.6 µM] | 79µM* | 45µM*
O=C(NC[C@H]1O[C@@H]2C[C@@H](CC(=O)N3CCC(F)(F)C3)O[C@@H]2[C@@H]1O)Nc1cccc(Cl)c1 | i | -15% | 0% | -13% | i
COC(=O)CNC(=O)c1cc(-c2cccc(F)c2)nc2c1cnn2C | . | -13%[172 µM] | . | ? | .
COc1ccc(CNC(=O)C[C@@H]2CCNC[C@@H]2Cc2cc(CSc3ccccc3)on2)cc1 | i | 50µM* | -29% | ? | i
O=C(NCc1cccc(C(F)(F)F)c1)c1ccc2nnc(-c3cc(C(F)(F)F)cc(C(F)(F)F)c3)n2c1 | -11% | 14µM* | . | 20µM* | .
COc1ccc(OC)c(NC(=O)Cn2c(C)cc3nc4n(c(=O)c32)CCCCC4)c1 | 4% | -8% | 1% | ? | i
CC(=O)NCC(=O)N[C@@H]1CN(Cc2ccccc2)C[C@H]1CO | -14% | -3% | -3% | 1% | i
CC(C)(C)CN1CCOC[C@H]1c1ncc(-c2ccccc2)[nH]1 | -8%[88.5 µM] | 79µM* | -12%[70.6 µM] | ? | i
O=[S+]([O-])(c1cccs1)N1CCN(Cc2ccccc2-c2cccnc2)CC1 | -13% | ? | . | ? | .
O=C(NCc1ccccc1F)c1ccc2c(c1)CN(Cc1ccccc1F)CCO2 | -8% | 45µM* | . | ? | .
CC(C)c1ccc(CC(=O)N2CCCc3ncc(C(=O)N(C)Cc4ccccc4)cc32)cc1 | -28% | ? | -20% | ? | i
CCC1Oc2ccc(NC(=O)COc3ccccc3)cc2CN(Cc2cccc(OC)c2)C1=O (stereo not drawn) | -1% | 45µM* | -3% | ? | i
CN1CCC(CN2CCC3(CC2)OCCN(c2ccc(F)cc2)C3=O)CC1 | 2%[88.5 µM] | ? | 6%[70.6 µM] | ? | i
CC1=C(C(=O)OC(C)C)C(c2ccc([N+](=O)[O-])cc2)N2C(CC(=O)N3CCCC3)=CSC2=N1 (stereo not drawn) | i | ? | ? | -11% | i
COc1ccc(CCNC(=O)c2ccc(Cn3ccn4nc5c(c4c3=O)CCCC5)cc2)cc1OC | -3% | 40µM* | ? | ? | i
Cc1noc(C)c1C(=O)N1Cc2ccccc2CC2(CCCN(C)C2)C1 (stereo not drawn) | i | -2% | . | i | .
O=C(NCc1cccnc1)c1cn2cc(-c3ccc(C(F)(F)F)cc3)sc2n1 | i | 20µM* | . | ? | .
CN(Cc1ccccc1)Cc1cc(C[C@H]2CNCC[C@H]2CC(=O)NC2CCCCC2)no1 | -18% | ? | -3% | 79µM* | i
Fc1ccc(-c2noc([C@@H]3Cc4nc[nH]c4CN3CCCc3ccccc3)n2)cc1Cl | -25% | ? | -12% | ? | ?
CCOc1ccccc1C(=O)N1CCN(C(=O)c2nnn3c2COC(c2ccccc2)C3)CC1 (stereo not drawn) | 5% | ? | 0% | -18% | i
SMILES | GPT2 inhibitor | HEK293 tox | hNpr1 antagonist | NIH3T3 tox | Luciferase inh
Cc1ccc(OCc2nc(C3CN(C(=O)c4ccc5[nH]ccc5c4)C3)no2)cc1 | -23% | ? | . | ? | .
O=C(CCCc1ccccc1)NCC(=O)N1CCCCCNC(=O)CC1c1ccccc1 (stereo not drawn) | -4% | i | 0% | i | i
COc1ccccc1-c1nc(C(=O)NC2CC2)n2ccncc12 | -22%[88.5 µM] | ? | -22%[70.6 µM] | 56µM* | i
Cc1cc(=O)n(CC(=O)Nc2ccc(Br)cc2)c(N2CCc3ccccc3C2)n1 | i | 89µM* | -14% | ? | i
O=C(c1cccs1)N1CCOC(CCc2ccccc2)C1 (stereo not drawn) | -4% | ? | 1% | -8% | i
Cc1noc(C2CCCN2C(=O)c2cccc(CC3CCNCC3)c2)n1 (stereo not drawn) | i | -16% | 0% | -6% | i
CC(=O)Nc1ccc(C2(C(=O)N(C)Cc3ccccc3)CCCCC2)cc1 | i | 50µM* | 2% | ? | i
COc1ccc(-c2cc3c(=O)n(CCNC(=O)c4ccccc4C)ccn3n2)cc1 | -3% | ? | -15% | -21% | 10µM*
CC(C)c1noc(C2Cc3ccccc3N2C(=O)NC2CCCC2)n1 (stereo not drawn) | -1% | -23% | 8% | 32µM* | i
CC1CCN(CC2CCCN(C(=O)c3cccc(F)c3)CC2)CC1 (stereo not drawn) | 2% | i | . | -6% | .
O=C(CCc1conc1-c1ccccc1F)NCc1cc(F)cc(F)c1 | 2% | -27% | -4% | -34% | ?
O=C(C1CCN(Cc2ccccc2-c2ccccc2F)CC1)N1CCC(Cc2ccccc2)CC1 | . | 35µM* | . | 35µM* | .
N#Cc1cccc(C(=O)N2C[C@@H](Oc3cccnc3)C[C@H]2C(=O)N2CCOCC2)c1 | 3% | 5% | -3% | -4% | i
Cc1csc(NC(=O)c2nc3c(o2)CCN(Cc2ccccc2)CC3)n1 | -25%[88.5 µM] | 56µM* | -30%[70.6 µM] | ? | ?
O=[S+]([O-])(Nc1nncs1)c1ccc2c(c1)OCCN(Cc1cncc(F)c1)C2 | 2%[88.5 µM] | -22%[172 µM] | -3%[70.6 µM] | 28µM* | i
CCC[C@H]1C[C@H]1C(=O)NCc1cc2c(nc1OC)CN(C1CCCC1)C2=O | -2% | ? | 3% | -30% | i
O=C(O)CCn1ncc2cc(OCC3CCN(C(=O)CCC(F)(F)F)CC3)ccc21 | i | -9%[172 µM] | 6%[70.6 µM] | 13µM* | i
CN1C[C@@H](NC(=O)c2ccc(F)cc2)C[C@H]1c1nc(-c2ccccc2)no1 | -10%[88.5 µM] | ? | -8%[70.6 µM] | -13%[174 µM] | ?
COc1ccc(Nc2ccnc(N3CCN(C(=O)NC4CCCC4)CC3)n2)cc1 | i | 45µM* | . | ? | .
Cn1cc(CN2CCN3CCCC3C2)c(-c2ccc(C3CCCCC3)cc2)n1 (stereo not drawn) | ? | 25µM* | 6% | ? | ?
CCCCCC(=O)N[C@H]1C[C@@H](Cc2cc(COc3ccccc3)on2)C1(C)C | -46%[88.5 µM] | ? | ? | 40µM* | i
Cc1noc(C)c1CC(=O)NC1CCCc2c1[nH]c1ccccc21 (stereo not drawn) | -13% | ? | -18% | 40µM* | i
O=C(NCc1cccc(Cl)c1)c1ccc2nnc(-c3cc(C(F)(F)F)cc(C(F)(F)F)c3)n2c1 | i | 14µM* | . | ? | .
